Measured values published in PubChem BioAssay AID939 (National Center for Advancing Translational Sciences (NCATS), 2007).
Records with an inconclusive call do not appear. The source made the active and inactive calls. The call rests on the fitted dose curve; in most records, active means well fitted activation curve with a large enough effect in the main read-out, with a control signal flat; inconclusive means small, poorly fitted or top-dose-only effect, or effect the other way, or a change in a side signal; inactive means no such curve, though single readings can be large or run the other way.

What follows are compounds tested against Thyrotropin receptor (Homo sapiens) (UniProt P16473) (assay: Confirmation Concentration-Response Assay for Agonists of the Thyroid Stimulating Hormone Receptor). Conditions: HEK293 TSHR-CNG cells, membrane potential dye, cAMP; series mostly up to 25.6 µM; activation: at the top concentration.
Thyrotropin receptor (Homo sapiens), sequence (P16473 whole entry, looked up): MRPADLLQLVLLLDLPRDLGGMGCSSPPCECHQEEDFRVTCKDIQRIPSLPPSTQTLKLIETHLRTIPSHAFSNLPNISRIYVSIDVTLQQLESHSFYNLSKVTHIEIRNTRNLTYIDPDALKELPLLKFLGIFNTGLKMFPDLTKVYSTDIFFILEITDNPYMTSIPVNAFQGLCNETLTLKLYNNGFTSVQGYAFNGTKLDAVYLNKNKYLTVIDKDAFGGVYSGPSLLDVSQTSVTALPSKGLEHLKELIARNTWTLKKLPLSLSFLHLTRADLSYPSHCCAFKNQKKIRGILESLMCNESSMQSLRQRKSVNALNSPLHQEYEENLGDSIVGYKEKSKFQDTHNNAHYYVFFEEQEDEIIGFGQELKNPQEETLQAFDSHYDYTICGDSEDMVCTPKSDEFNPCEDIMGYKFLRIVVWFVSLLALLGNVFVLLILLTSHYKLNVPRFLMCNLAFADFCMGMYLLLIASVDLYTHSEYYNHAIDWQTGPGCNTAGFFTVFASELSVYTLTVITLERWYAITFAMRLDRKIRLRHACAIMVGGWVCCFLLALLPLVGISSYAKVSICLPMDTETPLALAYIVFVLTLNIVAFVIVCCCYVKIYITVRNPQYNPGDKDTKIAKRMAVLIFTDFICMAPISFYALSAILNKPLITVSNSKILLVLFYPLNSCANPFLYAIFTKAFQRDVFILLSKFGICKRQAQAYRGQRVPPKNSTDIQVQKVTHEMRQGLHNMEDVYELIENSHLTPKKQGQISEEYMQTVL
Description: NIH Chemical Genomics Center [NCGC] NIH Molecular Libraries Screening Centers Network [MLSCN] MLSCN Grant: 1 X01 MH080680-01 PI Name: Dr. Marvin Gershengorn, NIH NCGC Assay Overview: Thyroid Stimulating Hormone Receptor TSH is an alpha/beta heterodimeric glycoprotein hormone secreted from the anterior pituitary gland which belongs to the glycoprotein hormone family. The actions of TSH are mediated by a seven-transmembrane receptor, which upon TSH binding couples preferentially to the G-alpha (s) protein (Gs), resulting in activation of adenylate cyclase and increase in cyclic adenosine 3', 5' monophosphate (cAMP). The TSH receptor (THSR) is mainly expressed in thyroid follicular cells and regulates their growth and function. Recombinant TSH is used to activate TSHR in patients with thyroid cancer receiving thyroid hormone suppression therapy and to screen for residual tumor after surgery, but it is expensive and must be administered intramuscularly. An orally active small molecule TSHR agonist would serve as an invaluable research tool for studying TSHR pharmacology and physiology, and would have multiple advantages in therapeutic settings. However, no selective small molecule agonist of the TSH receptor exists, and no small molecule screen for TSHR agonists has ever been reported. This cell based assay utilized a cyclic nucleotide gated ion channel (CNG) as a biosensor for cAMP induction by potential TSHR agonists. TSHR cell line HEK 293 cells stably expressing the TSHR as well as a modified CNG were purchased from BD biosciences. Stimulation of cAMP production causes the CNG to open and subsequent membrane depolarization to occur. A fluorescent membrane potential dye (BD biosciences) was utilized to detect cAMP stimulation in TSHR cells. The cells were maintained in DMEM medium (Invitrogen) containing 10 % FBS (Hyclone), 100 units/ml Penicillin, 100 ug/ml Streptomycin (Invitrogen), and 250 ug/ml Geneticin (Invitrogen) and 1 ug/ml Puromycin (Invitrogen) at 37C in 5% CO2. HEK 293 cells expressing CNG but without TSHR (parental cells) were used in concert to control for compounds signaling through endogenous receptors and targets of HEK 293 cells.
NCGC Assay Protocol Summary: High Throughput Screening. Freshly passaged cells (TSHR or parental) were dispensed into 1536-well assay plates at 4 ul/well in DMEM containing phenol red (Invitrogen), 10% FCS (Hyclone), and 100 units/ml Penicillin, 100 ug/ml Streptomycin (Invitrogen) and incubated at 37 C with 5% CO2 for 20 to 36 hrs before the robotic screening. The screen was initiated by addition of 4 ul/well membrane potential dye containing 100 uM RO 20-1724 (Sigma Aldrich), followed by 60 min incubation at room temperature to allow for dye equilibration across the cell membrane. 23 nl/well compound or control was then added to the assay plates, which were incubated for additional 30 min before reading a Envision fluorescence plate reader (Perkin Elmer) in bottom-read mode for fluorescence intensity (emission at 590 nm). Keywords: Thyroid-stimulating hormone TSH, TSHR, TSHR agonist, quantitative high throughput screening, qHTS, HTS, probe identification, CNG, cAMP, cyclic nucleotide gated ion channel PubChem
Potency means the concentration at half of the fitted maximal effect.
Wherever activation is given: % of control where 0% means no effect.

Row | Structure (SMILES) | Potency | activation
1 | Cc1occc1-c1nnc(SCC(=O)NCc2ccc3c(c2)OCO3)n1CC(C)C | 12.6 µM (active) | –
2 | O=C(C1COc2ccccc2O1)N1CCCC1 (stereo not given) | – | -9.39% (inactive)
3 | CSc1nc(NC(C)(C)C)nc(Oc2ccc(=O)[nH]n2)n1 | – | 25% [at 32.9 µM] (inactive)
4 | COc1ccc(C2Nc3ccccc3C(=O)N2Cc2ccco2)cc1COc1ccc(NC(C)=O)cc1 (stereo not given) | 0.631 µM (active) | –
5 | Cc1ccc(C)c(Cn2c(C(C)O)nc3ccccc32)c1 (stereo not given) | 3.98 µM (active) | –
6 | Nc1ccc2c(c1)COc1ccccc1O2 | – | -6.04% (inactive)
7 | Cc1oc(-c2cccc(Cl)c2)nc1CN1CCCC(C(=O)NC(C)c2ccc3c(c2)OCCO3)C1 (stereo not given) | – | -51.1% (inactive)
8 | COC(=O)c1cc(NC2c3ccccc3C(=O)N2c2cccnc2)cc(C(=O)OC)c1 (stereo not given) | 12.6 µM (active) | –
9 | Cc1nc2ccc(Br)cn2c(=O)c1Cl | – | 24.6% (inactive)
10 | Cc1ccc(S(=O)(=O)N2CCC(C(=O)NCCCN3CCCCCC3)CC2)cc1 | – | 13.1% [at 32.9 µM] (inactive)
11 | CCSCCOC(=O)C1=C(C)N(C)C(=O)NC1c1cc(OC)ccc1OC (stereo not given) | – | 24.2% [at 32.9 µM] (inactive)
12 | Cc1cc(SCNC(=O)c2ccccc2)ncn1 | – | 9.24% (inactive)
13 | CCn1c(=O)c(C(=O)CN2CCCc3ccccc32)c(N)n(Cc2ccccc2)c1=O | – | -31.3% (inactive)
14 | CC(=O)Nc1ccc(S(=O)(=O)N(C)c2ccccc2)cc1 | – | 21% [at 32.9 µM] (inactive)
15 | Cc1onc(-c2ccccc2Cl)c1C(=O)Nc1ccc(-n2nncc2-c2ccco2)cc1 | 12.6 µM (active) | –
16 | Cc1occc1-c1nnc(SCC(=O)Nc2ccccc2)n1C(C)c1ccccc1 (stereo not given) | 12.6 µM (active) | –
17 | Cc1onc(-c2ccccc2)c1C(=O)N1CCCSC1=Nc1ccccc1 | 7.94 µM (active) | –
18 | Cc1ccccc1NC(=O)CSc1nnc(-c2ccoc2C)n1CCc1ccccc1 | 6.31 µM (active) | –
19 | CN1C(=O)C2C=CC1C1C(=O)N(c3ccccc3)C(=O)C21 (stereo not given) | – | 7.27% (inactive)
20 | Cc1cnc(NC(=O)c2ccc3c(c2)C(=O)N(Cc2ccco2)C3=O)s1 | – | -33.1% (inactive)

Row | Structure (SMILES) | Potency | activation
21 | COc1cc(NC(=O)c2cc(-n3cnnc3)ccc2Cl)cc(OC)c1 | – | -15.6% (inactive)
22 | Nc1cc(CN2C(=O)c3ccccc3C2=O)cc(Cl)c1O | – | -3.93% (inactive)
23 | O=S1(=O)N=C(Oc2ccccc2)c2ccccc21 | – | 23.9% (inactive)
24 | C=CCn1c(NCc2ccc3c(c2)OCO3)nc2ccccc21 | – | -24.4% (inactive)
25 | CC(C)CC(=O)Nc1cccc(-c2cn3ccsc3n2)c1 | – | -14.2% [at 32.9 µM] (inactive)
26 | COc1cc2c(N3CCOCC3)cc(O)c(CC(=O)Nc3ccccc3)c2cc1OC | – | -11.2% [at 32.9 µM] (inactive)
27 | COc1ccc(-c2ccc(-c3noc(C)n3)c(OC)n2)cc1 | – | -6.03% [at 32.9 µM] (inactive)
28 | Cc1ccc(N(CC(=O)NCc2ccco2)S(=O)(=O)c2ccccc2)cc1 | 12.6 µM (active) | –
29 | O=C1N(c2ccccc2)C2CS(=O)(=O)CC2N1c1ccc(Cl)c(Cl)c1 (stereo not given) | – | -86.5% (inactive)
30 | CCOC(=O)c1ccc(NC(=O)c2ccc(CN3CCOCC3)cc2)cc1 | – | -4.24% [at 32.9 µM] (inactive)
31 | COc1ccc(C(=O)N(Cc2ccco2)Cc2cccs2)c(O)c1 | 1 µM (active) | –
32 | COc1cc(/C=N/n2c(SC)nnc(C(C)(C)C)c2=O)ccc1O | – | -13% (inactive)
33 | COc1cccc(C(c2nnnn2Cc2ccccc2)N2CCN(C(=O)c3ccco3)CC2)c1OC (stereo not given) | – | -7.01% [at 32.9 µM] (inactive)
34 | O=C(Nc1ccc(N2CCOCC2)cc1)C1CC1 | – | 14.8% (inactive)
35 | CCOC(=O)c1cnc(-n2nc(C)cc2C)nc1-n1nc(C)cc1C | – | -13.4% [at 32.9 µM] (inactive)
36 | CC1(C)c2ccccc2N2CC(=O)NC21/C=C/c1ccco1 (stereo not given) | 12.6 µM (active) | –
37 | O=C(CN(Cc1ccccc1Cl)C(=O)Cn1nnc(-c2cccs2)n1)NCC1CCCO1 (stereo not given) | – | 11.5% [at 32.9 µM] (inactive)
38 | CC(=O)N1CCCc2cc(S(=O)(=O)N(CC(C)C)CC(C)C)ccc21 | 12.6 µM (active) | –
39 | C=CCn1c(COc2ccccc2F)nnc1SCC(=O)N1CC(=O)Nc2ccccc21 | – | 4.48% (inactive)
40 | COc1cccc(C2CC(c3ccccc3OC)n3nc(N)nc3N2)c1 (stereo not given) | – | 15.4% (inactive)
